Results filed as inconclusive are left out. Activity calls are given as the source filed them.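 How the source made its calls, unless noted: active means normalized viability below 100% at a tested concentration; inactive means the rest.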
Key:
[1] = ovarian cancer cell viability with rucaparib, profiling panel, oncology-focused library, rucaparib conditional (AID 1508598); settings: patient-derived ovarian cancer cells, CellTiter-Glo viability, 144 h, stronger effect = lower value
[2] = growth inhibition of DIPG glioma cells, dose response, cell-based, SU-DIPG-XVII, MIPE5.0, CellTiter-Glo, qHTS (AID 1347060; cut-off not given, nearly all actives have AC50 up to about 26 µM;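 further: cells exposed to compound for 48 hours before viability readout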); settings: SU-DIPG-XVII viability, CellTiter-Glo ATP luminescence
[3] = growth inhibition of DIPG glioma cells, dose response, cell-based, SU-DIPG-XIII, MIPE4.0, CellTiter-Glo, qHTS (AID 1347061; cut-off not given, nearly all actives have AC50 up to about 37 µM;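 further: cells exposed to compound for 48 hours before readout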); settings: SU-DIPG-XIII viability, CellTiter-Glo ATP luminescence
[4] = growth inhibition of DIPG glioma cells, dose response, cell-based, JHH-DIPG-1, MIPE4.0, CellTiter-Glo, qHTS (AID 1347062; cut-off not given, nearly all actives have AC50 up to about 27 µM;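 further: cells exposed to compound for two days before readout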); settings: JHH-DIPG-1 viability, CellTiter-Glo ATP luminescence
[5] = growth inhibition of DIPG glioma cells, dose response, cell-based, SU-DIPG-IV, MIPE4.0, CellTiter-Glo, qHTS (AID 1347063; cut-off not given, nearly all actives have AC50 up to about 30 µM;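 further: compound exposure lasted 48 hours before the viability readout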); settings: SU-DIPG-IV viability, CellTiter-Glo ATP luminescence
[6] = growth inhibition of DIPG glioma cells, dose response, cell-based, SU-DIPG-XIII, MIPE5.0, CellTiter-Glo, qHTS (AID 1347064; cut-off not given, nearly all actives have AC50 up to about 23 µM;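 further: cells exposed to compound for 48 hours before the viability read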); settings: SU-DIPG-XIII viability, CellTiter-Glo ATP luminescence
[7] = viability loss in pontine glioma line – cell-based, SU-DIPG-XXV, MIPE5.0, CellTiter-Glo, qHTS, dose response (AID 1347065; cut-off not given, nearly all actives have AC50 up to about 26 µM;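 further: cells exposed to compound for 48 hours before ATP readout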); settings: CellTiter-Glo ATP luminescence
[8] = SU-DIPG-VI glioma cell viability, MIPE4.0 library, CellTiter-Glo luminescence, qHTS (AID 1347066; cut-off not given, nearly all actives have AC50 up to about 30 µM;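 further: cells exposed to compound for 48 hours before readout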); settings: CellTiter-Glo ATP luminescence
[9] = JHH-DIPG-1 glioma cell viability, MIPE5.0 library, CellTiter-Glo luminescence, qHTS (AID 1347067; cut-off not given, nearly all actives have AC50 up to about 26 µM;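 further: cells exposed to compound for 48 hours before readout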); settings: JHH-DIPG-1 glioma viability, CellTiter-Glo ATP luminescence
[10] = SU-DIPG-XXV glioma cell viability, MIPE5.0 library, qHTS (AID 1347068; cut-off not given, nearly all actives have IC50 up to about 30 µM;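 on IC50: cells exposed to compound for 48 hours before viability readout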)
[11] = sensitizers of A549 cells to miR-34 induction, primary screen, imaging, A549 dox-inducible miR-34, nuclei and caspase counts (AID 1347080;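 active means compounds whose cell count with miR-34 switched on is under 0.7 times the count with it off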); settings: A549 miR-34 inducible, Hoechst nuclei count, 48 h
[12] = modifiers of HSF1 nuclear foci, imaging, Selleck Cancer Library (AID 1347162; in the data active means plate-normalised HSF1 focus index below about 0.46); settings: human cells, at 10 µM; SSMD: measured here: HSF1 foci SSMD mean; cell count: measured here: cell number; plate-normalised HSF1 focus index: stronger effect = lower value
[13] = survival rescue of mitochondrial mutant cells in low glucose, primary screen, MELAS cybrids, Rieske KO mouse fibroblasts, CellTiter-Glo (AID 1508586;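 active means mean z-score across replicates of 1.96 or higher in either the MELAS or the Rieske mutant cell line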;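 further: z relative to plate mean and SD of compound and empty wells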)
[14] = at 0.0781 µM, OCI-P5x cells, with rucaparib 20 µM, 100% = cells with rucaparib alone
[15] = at 0.0781 µM, OCI-P5x cells, without rucaparib
[16] = at 0.313 µM, OCI-C5x cells, with rucaparib 10 µM, 100% = cells with rucaparib alone
[17] = at 0.313 µM, OCI-C5x cells, without rucaparib
[18] = at 0.313 µM, OCI-P5x cells, with rucaparib 20 µM, 100% = cells with rucaparib alone
[19] = at 0.313 µM, OCI-P5x cells, without rucaparib
[20] = at 1.25 µM, OCI-C5x cells, with rucaparib 10 µM, 100% = cells with rucaparib alone
[21] = at 1.25 µM, OCI-C5x cells, without rucaparib
[22] = at 1.25 µM, OCI-P5x cells, with rucaparib 20 µM, 100% = cells with rucaparib alone
[23] = at 1.25 µM, OCI-P5x cells, without rucaparib
[24] = at 5 µM, OCI-C5x cells, with rucaparib 10 µM, 100% = cells with rucaparib alone
[25] = at 5 µM, OCI-C5x cells, without rucaparib
[26] = at 5 µM, OCI-P5x cells, with rucaparib 20 µM, 100% = cells with rucaparib alone
[27] = at 5 µM, OCI-P5x cells, without rucaparib
[28] = at 0.000305 µM, OCI-C5x cells, with rucaparib 10 µM, 100% = cells with rucaparib alone
[29] = at 0.000305 µM, OCI-C5x cells, without rucaparib
[30] = at 0.000305 µM, OCI-P5x cells, with rucaparib 20 µM, 100% = cells with rucaparib alone
[31] = at 0.000305 µM, OCI-P5x cells, without rucaparib
[32] = at 0.00122 µM, OCI-C5x cells, with rucaparib 10 µM, 100% = cells with rucaparib alone
[33] = at 0.00122 µM, OCI-C5x cells, without rucaparib
[34] = at 0.00122 µM, OCI-P5x cells, with rucaparib 20 µM, 100% = cells with rucaparib alone
[35] = at 0.00122 µM, OCI-P5x cells, without rucaparib
[36] = at 0.00488 µM, OCI-C5x cells, with rucaparib 10 µM, 100% = cells with rucaparib alone
[37] = at 0.00488 µM, OCI-C5x cells, without rucaparib
[38] = at 0.00488 µM, OCI-P5x cells, with rucaparib 20 µM, 100% = cells with rucaparib alone
[39] = at 0.00488 µM, OCI-P5x cells, without rucaparib
[40] = at 0.0195 µM, OCI-C5x cells, with rucaparib 10 µM, 100% = cells with rucaparib alone
[41] = at 0.0195 µM, OCI-C5x cells, without rucaparib
[42] = at 0.0195 µM, OCI-P5x cells, with rucaparib 20 µM, 100% = cells with rucaparib alone
[43] = at 0.0195 µM, OCI-P5x cells, without rucaparib
[44] = at 0.0781 µM, OCI-C5x cells, with rucaparib 10 µM, 100% = cells with rucaparib alone
[45] = at 0.0781 µM, OCI-C5x cells, without rucaparib

CCC[C@H](NC(=O)/C(C#N)=C/c1cccc(Br)n1)c1ccccc1
inactive: viability [1, 14] 104% | viability [1, 15] 128% | viability [1, 16] 126% | viability [1, 17] 134% | viability [1, 18] 102% | viability [1, 19] 123% | viability [1, 20] 106% | viability [1, 21] 141% | viability [1, 23] 111% | viability [1, 25] 102%
active: viability [1, 22] 46.8% | viability [1, 24] 8.18% | viability [1, 26] 2.03% | viability [1, 27] 8.95%

CCNC(=O)c1noc(-c2cc(C(C)C)c(O)cc2O)c1-c1ccc(CN2CCOCC2)cc1
inactive: outcome [10] | fold change ([11]; stronger effect = lower value, cell number ratio, induced over uninduced) 1.03 | plate-normalised HSF1 focus index [12] 1.08 | viability [1, 28] 136% | viability [1, 29] 129% | viability [1, 31] 112% | viability [1, 32] 131% | viability [1, 33] 137%
2.25: SSMD [12]
1290: cell count ([11]; measured here: total cells without miR-34 induction)
0.0253: z-score ([13]; Rieske KO mouse fibroblast survival, CellTiter-Glo 72 h)
0.796: fold change ([11]; measured here: relative caspase fold change +Dox/-Dox)
active: AC50 [2] 16.6 nM | AC50 [3] 105 nM | AC50 [4] 74.3 nM | AC50 [5] 52.6 nM | AC50 [6] 33.2 nM | AC50 [7] 11.8 nM | AC50 [8] 4690 nM | AC50 [9] 20.9 nM | z-score ([13]; MELAS cybrid survival, CellTiter-Glo 48 h, stronger effect = higher value) 2.88 | viability [1, 30] 98% | viability [1, 34] 69.1% | viability [1, 35] 97.9% | viability [1, 36] 29.2% | viability [1, 37] 12.3% | viability [1, 38] 13.9% | viability [1, 39] 5.95% | viability [1, 40] 9.68% | viability [1, 41] 9.96% | viability [1, 42] 6.4% | viability [1, 43] 4.69% | viability [1, 44] 9.48% | viability [1, 45] 9.56% | viability [1, 14] 6.42% | viability [1, 15] 4.47% | viability [1, 16] 8.98% | viability [1, 17] 9.43% | viability [1, 18] 5.55% | viability [1, 19] 3.94% | viability [1, 20] 10.6% | viability [1, 21] 9.54% | viability [1, 22] 4.83% | viability [1, 23] 3.83% | viability [1, 24] 9.11% | viability [1, 25] 9.15% | viability [1, 26] 3.61% | viability [1, 27] 2.59%
7410: cell count [12]
1340: cell count ([11]; measured here: total cells with miR-34 induction, stronger effect = lower value)

Cc1cc(Nc2cc(N3CCN(C)CC3)nc(/C=C/c3ccccc3)n2)n[nH]1
inactive: viability [1, 28] 120% | viability [1, 29] 103% | viability [1, 30] 101% | viability [1, 32] 106% | viability [1, 33] 107% | viability [1, 34] 110% | viability [1, 35] 108% | viability [1, 36] 113% | viability [1, 37] 104% | viability [1, 38] 118% | viability [1, 39] 114% | viability [1, 40] 115% | viability [1, 41] 116% | viability [1, 42] 109% | viability [1, 43] 107% | viability [1, 44] 110% | viability [1, 14] 103% | viability [1, 15] 107% | viability [1, 16] 110% | viability [1, 17] 112%
active: AC50 [2] 1050 nM | AC50 [3] 12100 nM | AC50 [4] 27000 nM | AC50 [5] 13600 nM | AC50 [6] 2090 nM | AC50 [7] 1050 nM | AC50 [8] 13600 nM | AC50 [9] 4680 nM | IC50 [10] 2630 nM | viability [1, 31] 97.8% | viability [1, 45] 95.9% | viability [1, 18] 87.9% | viability [1, 19] 93.6% | viability [1, 20] 90.9% | viability [1, 21] 93.3% | viability [1, 22] 74% | viability [1, 23] 56.9% | viability [1, 24] 95.4% | viability [1, 25] 54.2% | viability [1, 26] 3.53% | viability [1, 27] 6.43%
